# Measurements published in PubChem BioAssay AID540259 (Broad Institute, 2011).
# Measured potencies and affinities stand elsewhere. A number with no mark means an inactive call.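 Rule for the calls: active = cell killing, meaning signal decrease, with fitted half-maximal dose at or below ten times the top valid tested dose; inconclusive = poor fit, or flat curve with 30 to 70% signal loss; inactive = the rest.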
# Assay: HeLa cell cytotoxicity, dose response, cytotoxicity control for MITF activator project, CellTiter-Glo luminescence, cherry-pick samples (AID 540259);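 note: 0% = DMSO neutral control and -100% = mitoxantrone positive control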
# Details: HeLa viability, CellTiter-Glo ATP luminescence, 24 h; series mostly up to 35 µM; activity change, negative = cytotoxicity: at the top concentration
row,Compound,"activity change, negative = cytotoxicity [%]"
1,Cc1ccc2c(CN3CCC(C)CC3)cc(=O)oc2c1C,-5.34
2,CCN(CC)S(=O)(=O)c1cc(C(=O)Nc2cc(C)[nH]n2)ccc1Cl,0.409
3,CC(C)(C)C(=O)OCc1nc(-c2ccc(F)cc2)cs1,10
4,Cc1cc(C(=O)Cn2nc(C(=O)O)c3ccccc3c2=O)c(C)n1CC(F)(F)F,7.32
5,CC(=O)N1N=C(c2ccc(C)cc2)OC1c1ccc(Br)cc1 (stereo unspecified),1.6
6,[O-]/[N+](=C\C=C\c1ccccc1)c1ccccc1,-0.305
7,CCN1CCN(c2cc3c(nn2)Oc2ccccc2N3C)CC1,10.1
8,COc1ccc(NC(=O)Nc2ccc(Br)cn2)cc1,6.21
9,COC(=O)Cc1ccc(OCc2ccc(Cl)nc2)cc1,2.94
10,COc1ccc(NC(=O)n2ncc3cc(Cl)ccc32)cc1OC,2.18
11,Cc1cc(C)c(NN=c2c(=O)c3ccccc3c2=O)c(C)c1,4.61
12,Cc1ccc(/C=N/N2C(=O)c3ccccc3NC2c2ccc(C)cc2)cc1 (stereo unspecified),-11.9
13,CN(c1ccccc1)c1nc2ccsc2c(=O)s1,7.28
14,O=C(OCc1csc(-c2ccccc2)n1)c1ccc(O)cc1,23.3
15,Brc1ccccc1-n1nnc(-c2nccs2)n1,-4.12
16,N#C/C(=N\Nc1ccccc1F)C(=N)N1CCCCC1,-9.97
17,Clc1ccc(-c2nc(C3CCCCC3)no2)cc1,0.174
18,COC(=O)Cc1ccc(NC(=O)c2ccc(C)c(C)c2)cc1,0.895
19,COc1ccc2oc(=O)c(C(=O)N3CCN(c4ccccc4C)CC3)cc2c1,6.89
20,COc1ccc2ccccc2c1/C=N/Nc1cccc(C(=O)O)c1,4.52
21,c1cnc(Nc2nc(-c3ccc4ccccc4c3)cs2)nc1,4.16
